Activity calls are given as the source filed them. The rule behind the calls is not given here.

Sequence of Pantothenate synthetase (Mycobacterium tuberculosis (strain ATCC 25618 / H37Rv)) (P9WIL5 whole entry, looked up): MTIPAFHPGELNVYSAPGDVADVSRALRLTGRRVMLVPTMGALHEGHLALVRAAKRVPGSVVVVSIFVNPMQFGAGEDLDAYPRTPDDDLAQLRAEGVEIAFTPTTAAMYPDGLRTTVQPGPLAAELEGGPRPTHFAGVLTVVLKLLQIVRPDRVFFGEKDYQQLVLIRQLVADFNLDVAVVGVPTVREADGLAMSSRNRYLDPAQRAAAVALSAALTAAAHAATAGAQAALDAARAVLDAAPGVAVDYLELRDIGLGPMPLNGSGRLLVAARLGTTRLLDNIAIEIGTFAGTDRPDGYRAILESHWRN

This experiment concerns the target Pantothenate synthetase (Mycobacterium tuberculosis (strain ATCC 25618 / H37Rv)) (UniProt P9WIL5). Briefly: Recombinant Mtb pantothenate synthetase (PanC) inhibitors, coupled enzyme, confirmatory (AID 375).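 Note: 0% = full reaction with vehicle and 100% = no enzyme background.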 Conditions: coupled enzyme assay; at 10 µM, stronger effect = higher value.
For the compound `CC(=O)Nc1ccc(N=Cc2nc(-c3ccc(C)cc3)oc2O)cc1`, the inhibition was 0% (inactive).

With `CCOc1cc(C2C(C(=O)c3ccccc3)=C(C(=O)OC)Nc3nnnn32)ccc1O` (stereo not given), the inhibition is 0% (inactive).

Consider `O=C(CNC(=O)c1ccccc1C(=O)O)c1ccccc1`, for which the inhibition was 0% (inactive).

Consider `O=C(NCc1ccco1)C1(S(=O)(=O)c2ccc(Cl)cc2)CC1`, for which the inhibition is 0% (inactive).

`O=C(Nc1ccc(SC(F)F)cc1)c1ccc2nccnc2c1`: the inhibition is 0% (inactive).

`CCCCOC(=O)CNc1nnc(SCC(=O)OCC)[nH]c1=O`: the inhibition was 3% (inactive).

In the case of `COc1ccc(-c2nc(C#N)c(N3CCN(c4ccccc4)CC3)o2)cc1`, the inhibition is 0% (inactive).

`CCCc1cc(=O)[nH]c(Nc2ccc(OC)c(Cl)c2)n1`: the inhibition is 3% (inactive).

Regarding `Cc1cc(=O)c2n(Cc3ccccc3Cl)nc[n+]2[nH]1`, the inhibition was 5% (inactive).

As to `CC1(C)CC(=O)c2cnc(NCc3ccco3)nc2C1`, the inhibition is 0% (inactive).

In the case of `O=C(O)c1ccc(C2SCC(=O)N2Cc2ccccc2)cc1` (stereo not given), the inhibition was 2% (inactive).

Turning to `CC(=O)c1cn(CC(=O)NCc2ccc3c(c2)OCO3)c2ccccc12`, the inhibition was 0% (inactive).

Consider `CC(=O)Nc1ccc(OC(=O)c2cccnc2)cc1`, for which the inhibition was 0% (inactive).

In the case of `Cc1ccc(-c2nnn(CC(=O)N(Cc3ccco3)C(C(=O)NC(C)(C)C)c3cccs3)n2)o1` (stereo not given), the inhibition is 0% (inactive).

In the case of `OC[C@H]1O[C@@H](n2cnc3c(NC4CCCC4)ncnc32)[C@H](O)[C@@H]1O`, the inhibition is 1% (inactive).

Regarding `CN1CCN(C(=O)c2ccc(CS(=O)(=O)c3c(Cl)cccc3Cl)o2)CC1`, the inhibition was 16% (inactive).

`CCNC(=O)N(C)c1nncnc1C(=O)NC`: the inhibition is 0% (inactive).

Regarding `O=C(Cn1c(=O)[nH]c2ccsc2c1=O)NC1CCCCCC1`, the inhibition was 7% (inactive).

As for `O=C(CSc1ncnc2sc3c(c12)CCCCC3)NCc1ccco1`, the inhibition is 3% (inactive).

As to `Cc1ccc(Nc2nc(Oc3ccc(=O)[nH]n3)nc(N(C)C)n2)cc1`, the inhibition was 0% (inactive).

In the case of `Cc1nc2cc(NC(=O)N3CC4(C)CC3CC(C)(C)C4)ccc2n1C` (stereo not given), the inhibition is 8% (inactive).

For the compound `COc1cc(OC)cc(-c2nnc(Nc3nc4c(F)cccc4s3)o2)c1`, the inhibition was 12% (inactive).

With `Cc1cccc(C)c1NC(=O)c1cc(S(=O)(=O)N2CCOCC2)ccc1F`, the inhibition was 0% (inactive).

In the case of `Cc1ccc(-n2ncc3c(Nc4c(C)n(C)n(-c5ccccc5)c4=O)ncnc32)c(C)c1`, the inhibition is 10% (inactive).

With `O=C(c1ccco1)N1CCN(S(=O)(=O)c2ccc3c(c2)CCN3C(=O)C2CCC2)CC1`, the inhibition was 0% (inactive).

For `CCCc1nc(NCc2ccncc2)c2nnn(Cc3ccccc3F)c2n1`, the inhibition was 0% (inactive).

In the case of `CC(C)c1nnc(NC(=O)c2ccc(N3C(=O)CCC3=O)cc2)s1`, the inhibition is 0% (inactive).

In the case of `COc1ccc(S(=O)(=O)N2CCC(C(=O)NCc3ccco3)CC2)cc1`, the inhibition was 2% (inactive).

Turning to `COc1ccc(-c2nnc(SCC(=O)Nc3sc4c(c3C#N)CCC4)n2CC2CCCO2)cc1` (stereo not given), the inhibition was 0% (inactive).

Regarding `COc1ccc(CN2CC(C(=O)NCc3ccccn3)CC2=O)cc1` (stereo not given), the inhibition was 5% (inactive).

Take `COc1ccccc1-c1noc(-c2cccnc2)n1`: the inhibition is 13% (inactive).

Regarding `CC(=O)c1cccc(NC(=O)c2ccc(NS(C)(=O)=O)cc2)c1`, the inhibition was 1% (inactive).

For `Cc1ccccc1-c1nc2ccccc2c(=O)n1C1CCS(=O)(=O)C1` (stereo not given), the inhibition is 0% (inactive).

For `COC(=O)c1cc(NS(=O)(=O)c2ccc3c(c2)CCC(=O)N3)cc(C(=O)OC)c1`, the inhibition was 0% (inactive).

Consider `COc1ccccc1NC(=O)C1=C(C)NC(SCC(=O)c2ccc(C)cc2)=C(C#N)C1c1ccco1` (stereo not given), for which the inhibition is 0% (inactive).

As for `CC(=O)N1CCN(S(=O)(=O)c2ccc(S(=O)(=O)NCC(C)C)cc2)CC1`, the inhibition is 5% (inactive).

On to `c1coc(-c2nnc(NC3=NCCC3)o2)c1`, for which the inhibition was 0% (inactive).

With `c1cn(C23CC4CC(CC(C4)C2)C3)cn1`, the inhibition is 0% (inactive).

For the compound `O=C(Nc1ccc(F)cc1)N(CCCN1CCOCC1)Cc1cc2cc3c(cc2[nH]c1=O)OCO3`, the inhibition is 6% (inactive).

In the case of `Cc1ccc(C)c(-n2c(CNC(=O)c3ccco3)nnc2SCC(=O)Nc2nnc(C)s2)c1`, the inhibition is 0% (inactive).

The values are drawn from PubChem BioAssay.
